# Measured values as given in PMC11006913.
# Where a chain is given by its changes, count along the chain named.
# Key:
# Test in all cases: PBM; 200 nM protein, PBS
# Conditions in all cases: dsDNA, one strand shown
# [1] = target: T1, VENTX (Homo sapiens, UniProt O95231 78-163, R121Q)
# T1 sequence: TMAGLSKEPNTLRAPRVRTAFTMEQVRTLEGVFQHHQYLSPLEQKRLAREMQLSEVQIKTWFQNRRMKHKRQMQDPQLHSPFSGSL
# [2] = target: HOXB9 (Homo sapiens, UniProt P17482 171-250, T197M)
# [3] = target: T2, VENTX (Homo sapiens, UniProt O95231 78-163)
# T2 sequence: T1 sequence with Q44R
# [4] = target: T3, VENTX (Homo sapiens, UniProt O95231 78-163, Y115F)
# T3 sequence: T1 sequence with Y38F, Q44R
# [5] = target: HOXB9 (Homo sapiens, UniProt P17482 171-250)
# Sequence of HOXB9 (Homo sapiens, UniProt P17482 171-250) (P17482 171-250): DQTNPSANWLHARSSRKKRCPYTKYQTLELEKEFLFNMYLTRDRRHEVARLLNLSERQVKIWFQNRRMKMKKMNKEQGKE
# [6] = target: HOXB9 (Homo sapiens, UniProt P17482 171-250, R186Q)
# Sequence of HOXB9 (Homo sapiens, UniProt P17482 171-250, R186Q) (P17482 171-250 R186Q): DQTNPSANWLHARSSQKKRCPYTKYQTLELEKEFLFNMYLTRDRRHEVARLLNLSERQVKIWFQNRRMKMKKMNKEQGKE
# [7] = target: T4, SIX6 (Homo sapiens, UniProt O95475 114-200, L167I)
# T4 sequence: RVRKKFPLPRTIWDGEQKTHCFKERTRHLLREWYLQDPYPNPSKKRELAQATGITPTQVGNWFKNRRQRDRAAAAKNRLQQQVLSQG
# [8] = target: T5, SIX6 (Homo sapiens, UniProt O95475 114-200, L143V)
# T5 sequence: T4 sequence with L30V, I54L
# [9] = target: T6, SIX6 (Homo sapiens, UniProt O95475 114-200, H141N)
# T6 sequence: T4 sequence with H28N, I54L
# [10] = target: T7, SIX6 (Homo sapiens, UniProt O95475 114-200, T165P)
# T7 sequence: T4 sequence with T52P, I54L
# [11] = target: T8, SIX6 (Homo sapiens, UniProt O95475 114-200, L167M)
# T8 sequence: T4 sequence with I54M
# [12] = target: T9, SIX6 (Homo sapiens, UniProt O95475 114-200, L143M)
# T9 sequence: T4 sequence with L30M, I54L
# [13] = target: T10, SIX6 (Homo sapiens, UniProt O95475 114-200, L143I)
# T10 sequence: T4 sequence with L30I, I54L
# [14] = target: T11, SIX6 (Homo sapiens, UniProt O95475 114-200, T165G)
# T11 sequence: T4 sequence with T52G, I54L
# [15] = target: T12, SIX6 (Homo sapiens, UniProt O95475 114-200, T139Q)
# T12 sequence: T4 sequence with T26Q, I54L
# [16] = target: T13, SIX6 (Homo sapiens, UniProt O95475 114-200, T165A)
# T13 sequence: T4 sequence with T52A, I54L
# [17] = target: T14, SIX6 (Homo sapiens, UniProt O95475 114-200, L167V)
# T14 sequence: T4 sequence with I54V
# [18] = target: T15, SIX6 (Homo sapiens, UniProt O95475 114-200)
# T15 sequence: T4 sequence with I54L
# [19] = target: T16, SIX6 (Homo sapiens, UniProt O95475 114-200, T165I)
# T16 sequence: T4 sequence with T52I, I54L
# [20] = target: VAX1 (Homo sapiens, UniProt Q5SQQ9 86-172)
# Sequence of VAX1 (Homo sapiens, UniProt Q5SQQ9 86-172) (Q5SQQ9 86-172): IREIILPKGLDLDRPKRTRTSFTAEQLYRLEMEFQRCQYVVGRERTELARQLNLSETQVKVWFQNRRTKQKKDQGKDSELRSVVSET
# [21] = target: VAX1 (Homo sapiens, UniProt Q5SQQ9 86-172, T142I)
# Sequence of VAX1 (Homo sapiens, UniProt Q5SQQ9 86-172, T142I) (Q5SQQ9 86-172 T142I): as the sequence (Q5SQQ9 86-172) above, with T57I counted along it
# [22] = target: VAX1 (Homo sapiens, UniProt Q5SQQ9 86-172, K157R)
# Sequence of VAX1 (Homo sapiens, UniProt Q5SQQ9 86-172, K157R) (Q5SQQ9 86-172 K157R): as the sequence (Q5SQQ9 86-172) above, with K72R counted along it
# [23] = target: HOXC9 (Homo sapiens, UniProt P31274 178-260, K195R)
# Sequence of HOXC9 (Homo sapiens, UniProt P31274 178-260, K195R) (P31274 178-260 K195R): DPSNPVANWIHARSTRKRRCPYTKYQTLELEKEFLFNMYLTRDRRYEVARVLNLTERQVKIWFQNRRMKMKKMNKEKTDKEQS
# [24] = target: HOXC9 (Homo sapiens, UniProt P31274 178-260)
# Sequence of HOXC9 (Homo sapiens, UniProt P31274 178-260) (P31274 178-260): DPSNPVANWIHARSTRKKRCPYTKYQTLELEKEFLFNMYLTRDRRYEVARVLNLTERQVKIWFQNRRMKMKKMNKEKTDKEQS
# [25] = target: ALX1 (Homo sapiens, UniProt Q15699 118-204, L144V)
# Sequence of ALX1 (Homo sapiens, UniProt Q15699 118-204, L144V) (Q15699 118-204 L144V): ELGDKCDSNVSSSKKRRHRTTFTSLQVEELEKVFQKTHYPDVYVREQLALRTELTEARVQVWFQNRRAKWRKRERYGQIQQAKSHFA
# [26] = target: HOXC9 (Homo sapiens, UniProt P31274 178-260, R193K)
# Sequence of HOXC9 (Homo sapiens, UniProt P31274 178-260, R193K) (P31274 178-260 R193K): as the sequence (P31274 178-260) above, with R16K counted along it
# [27] = target: ALX1 (Homo sapiens, UniProt Q15699 118-204, L144R)
# Sequence of ALX1 (Homo sapiens, UniProt Q15699 118-204, L144R) (Q15699 118-204 L144R): as the sequence (Q15699 118-204 L144V) above, with V27R counted along it
# [28] = target: HOXC9 (Homo sapiens, UniProt P31274 178-260, R222W)
# Sequence of HOXC9 (Homo sapiens, UniProt P31274 178-260, R222W) (P31274 178-260 R222W): as the sequence (P31274 178-260) above, with R45W counted along it
# [29] = target: ALX1 (Homo sapiens, UniProt Q15699 118-204)
# Sequence of ALX1 (Homo sapiens, UniProt Q15699 118-204) (Q15699 118-204): as the sequence (Q15699 118-204 L144V) above, with V27L counted along it
# Sequence of HOXB9 (Homo sapiens, UniProt P17482 171-250, T197M) (P17482 171-250 T197M): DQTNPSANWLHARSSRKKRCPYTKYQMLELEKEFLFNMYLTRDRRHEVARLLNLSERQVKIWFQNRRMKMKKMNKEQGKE
sequence,measurement,setting,value
CTCCCGAG,binding signal,[1],"8.03 upbm affinity estimate (log intensity, higher = more binding, comparable within an allelic series)"
same,binding signal,[2],"8.41 upbm affinity estimate (log intensity, higher = more binding, comparable within an allelic series)"
same,binding signal,[3],"8.1 upbm affinity estimate (log intensity, higher = more binding, comparable within an allelic series)"
same,binding signal,[4],"8.07 upbm affinity estimate (log intensity, higher = more binding, comparable within an allelic series)"
same,binding signal,[5],"8.42 upbm affinity estimate (log intensity, higher = more binding, comparable within an allelic series)"
same,binding signal,[6],"8.44 upbm affinity estimate (log intensity, higher = more binding, comparable within an allelic series)"
AATGATAC,binding signal,[1],"9.95 upbm affinity estimate (log intensity, higher = more binding, comparable within an allelic series)"
same,binding signal,[7],"11.5 upbm affinity estimate (log intensity, higher = more binding, comparable within an allelic series)"
same,binding signal,[3],"10.2 upbm affinity estimate (log intensity, higher = more binding, comparable within an allelic series)"
same,binding signal,[8],"10.6 upbm affinity estimate (log intensity, higher = more binding, comparable within an allelic series)"
same,binding signal,[9],"11.5 upbm affinity estimate (log intensity, higher = more binding, comparable within an allelic series)"
same,binding signal,[10],"10.1 upbm affinity estimate (log intensity, higher = more binding, comparable within an allelic series)"
same,binding signal,[4],"9.98 upbm affinity estimate (log intensity, higher = more binding, comparable within an allelic series)"
same,binding signal,[11],"11 upbm affinity estimate (log intensity, higher = more binding, comparable within an allelic series)"
same,binding signal,[12],"11.3 upbm affinity estimate (log intensity, higher = more binding, comparable within an allelic series)"
same,binding signal,[13],"10.6 upbm affinity estimate (log intensity, higher = more binding, comparable within an allelic series)"
same,binding signal,[14],"11.5 upbm affinity estimate (log intensity, higher = more binding, comparable within an allelic series)"
same,binding signal,[15],"11.3 upbm affinity estimate (log intensity, higher = more binding, comparable within an allelic series)"
same,binding signal,[16],"11.4 upbm affinity estimate (log intensity, higher = more binding, comparable within an allelic series)"
same,binding signal,[17],"11.3 upbm affinity estimate (log intensity, higher = more binding, comparable within an allelic series)"
same,binding signal,[18],"11.2 upbm affinity estimate (log intensity, higher = more binding, comparable within an allelic series)"
same,binding signal,[19],"11.3 upbm affinity estimate (log intensity, higher = more binding, comparable within an allelic series)"
ATGATATG,binding signal,[1],"9.57 upbm affinity estimate (log intensity, higher = more binding, comparable within an allelic series)"
same,binding signal,[7],"11.3 upbm affinity estimate (log intensity, higher = more binding, comparable within an allelic series)"
same,binding signal,[3],"9.91 upbm affinity estimate (log intensity, higher = more binding, comparable within an allelic series)"
same,binding signal,[8],"10.4 upbm affinity estimate (log intensity, higher = more binding, comparable within an allelic series)"
same,binding signal,[9],"11.3 upbm affinity estimate (log intensity, higher = more binding, comparable within an allelic series)"
same,binding signal,[10],"9.99 upbm affinity estimate (log intensity, higher = more binding, comparable within an allelic series)"
same,binding signal,[11],"10.7 upbm affinity estimate (log intensity, higher = more binding, comparable within an allelic series)"
same,binding signal,[12],"11.1 upbm affinity estimate (log intensity, higher = more binding, comparable within an allelic series)"
same,binding signal,[13],"10.5 upbm affinity estimate (log intensity, higher = more binding, comparable within an allelic series)"
same,binding signal,[14],"11.4 upbm affinity estimate (log intensity, higher = more binding, comparable within an allelic series)"
same,binding signal,[15],"11.3 upbm affinity estimate (log intensity, higher = more binding, comparable within an allelic series)"
same,binding signal,[16],"11.2 upbm affinity estimate (log intensity, higher = more binding, comparable within an allelic series)"
same,binding signal,[17],"11.1 upbm affinity estimate (log intensity, higher = more binding, comparable within an allelic series)"
same,binding signal,[18],"11.1 upbm affinity estimate (log intensity, higher = more binding, comparable within an allelic series)"
same,binding signal,[19],"11.1 upbm affinity estimate (log intensity, higher = more binding, comparable within an allelic series)"
CAAGGCCC,binding signal,[1],"7.94 upbm affinity estimate (log intensity, higher = more binding, comparable within an allelic series)"
same,binding signal,[7],"8.9 upbm affinity estimate (log intensity, higher = more binding, comparable within an allelic series)"
same,binding signal,[3],"7.78 upbm affinity estimate (log intensity, higher = more binding, comparable within an allelic series)"
same,binding signal,[8],"8.85 upbm affinity estimate (log intensity, higher = more binding, comparable within an allelic series)"
same,binding signal,[9],"8.89 upbm affinity estimate (log intensity, higher = more binding, comparable within an allelic series)"
same,binding signal,[10],"8.97 upbm affinity estimate (log intensity, higher = more binding, comparable within an allelic series)"
same,binding signal,[4],"7.82 upbm affinity estimate (log intensity, higher = more binding, comparable within an allelic series)"
same,binding signal,[11],"8.85 upbm affinity estimate (log intensity, higher = more binding, comparable within an allelic series)"
same,binding signal,[12],"8.93 upbm affinity estimate (log intensity, higher = more binding, comparable within an allelic series)"
same,binding signal,[13],"8.82 upbm affinity estimate (log intensity, higher = more binding, comparable within an allelic series)"
same,binding signal,[14],"8.95 upbm affinity estimate (log intensity, higher = more binding, comparable within an allelic series)"
same,binding signal,[15],"8.93 upbm affinity estimate (log intensity, higher = more binding, comparable within an allelic series)"
same,binding signal,[16],"8.92 upbm affinity estimate (log intensity, higher = more binding, comparable within an allelic series)"
same,binding signal,[17],"8.98 upbm affinity estimate (log intensity, higher = more binding, comparable within an allelic series)"
same,binding signal,[18],"8.89 upbm affinity estimate (log intensity, higher = more binding, comparable within an allelic series)"
same,binding signal,[20],"7.02 upbm affinity estimate (log intensity, higher = more binding, comparable within an allelic series)"
same,binding signal,[19],"8.88 upbm affinity estimate (log intensity, higher = more binding, comparable within an allelic series)"
same,binding signal,[21],"7.07 upbm affinity estimate (log intensity, higher = more binding, comparable within an allelic series)"
same,binding signal,[22],"6.96 upbm affinity estimate (log intensity, higher = more binding, comparable within an allelic series)"
CCCCCTGA,binding signal,[1],"7.9 upbm affinity estimate (log intensity, higher = more binding, comparable within an allelic series)"
same,binding signal,[23],"9.31 upbm affinity estimate (log intensity, higher = more binding, comparable within an allelic series)"
same,binding signal,[3],"7.95 upbm affinity estimate (log intensity, higher = more binding, comparable within an allelic series)"
same,binding signal,[4],"7.94 upbm affinity estimate (log intensity, higher = more binding, comparable within an allelic series)"
same,binding signal,[24],"9.4 upbm affinity estimate (log intensity, higher = more binding, comparable within an allelic series)"
same,binding signal,[25],"6.45 upbm affinity estimate (log intensity, higher = more binding, comparable within an allelic series)"
same,binding signal,[26],"9.32 upbm affinity estimate (log intensity, higher = more binding, comparable within an allelic series)"
same,binding signal,[27],"6.47 upbm affinity estimate (log intensity, higher = more binding, comparable within an allelic series)"
same,binding signal,[28],"9.33 upbm affinity estimate (log intensity, higher = more binding, comparable within an allelic series)"
same,binding signal,[29],"6.49 upbm affinity estimate (log intensity, higher = more binding, comparable within an allelic series)"
CTAATGGA,binding signal,[1],"11.7 upbm affinity estimate (log intensity, higher = more binding, comparable within an allelic series)"
